Source: PubChem (The Scripps Research Institute Molecular Screening Center)
An excerpt weighted towards active compounds, which were near 3.5% of everything screened.
TEAD-YAP inh: TEAD-YAP interaction inhibition, primary screen, TEAD-YAP interaction inhibitor project, luminescence, HEK-TIYL cells; TEAD-Gal4/YAP UAS-luciferase luminescence; inhibition, % at 9.12 µM; hit rate 1.4% among 640,000; AID 1259422, 2018; in the data active means inhibition above about 32%;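 further: 0% = median of test compound wells and 100% = reference inhibitor wells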
GPR151 activ: activators of human GPR151, primary screen, cell-based, PathHunter beta-arrestin, luminescence | G-protein coupled receptor 151 (Homo sapiens), Q8TDV0 | PathHunter beta-arrestin GPR151 cells | activation, % at 11.2 µM | hit rate 1% among 650,000 | AID 1508602, 2020; in the data active means activation above about 4.9%;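 further: 0% = median of compound wells and 100% = cells with positive control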
MITF primary: MITF inhibitors, primary screen, biochemical, AlphaScreen, human. AlphaScreen MITF homodimerization, bead proximity signal. inhibition, % at 2.6 µM. hit rate 0.91% among 650,000. AID 1259374, 2018; in the data active means inhibition above about 50%;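 further: 0% = vehicle wells with protein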
FBW7 activator: FBW7 E3 ligase activators, primary screen, biochemical, AlphaScreen, human | F-box/WD repeat-containing protein 7 (Homo sapiens), Q969H0 | hit rate 0.13% among 650,000 | normalized activity (activation), % at 26.1 µM | AlphaScreen FBW7–phospho-cyclin E peptide binding, activator screen; in the data active means normalized activity above about 1.9%;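 further: purified mutant Fbw7 with reduced substrate affinity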
GPR151 confirm: GPR151 activators, triplicate retest, confirmation, cell-based, PathHunter beta-arrestin, luminescence. GPR151 PathHunter beta-arrestin cells, 90 min; % of EA-reagent control over plate median. shares compounds with GPR151 activ. activation, % at 11.2 µM. 6,700 tested, under 10 active;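 active means mean percent activation across replicates above the confirmation screen cutoff of 4.91%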
GPR119 ag: GPR119 activators in beta-arrestin cells, counter-screen for GPR151 activator project, cell-based, PathHunter beta-arrestin, luminescence, triplicate. shares compounds with GPR151 activ. 90 min; 0 = compound-well median, 100 = enzyme-acceptor control. activation, % at 11.2 µM. hit rate 0.3% among 6,700. AID 1508611, 2020;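 active means mean percent activation in the counterscreen above 29.09%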;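 further: counterscreen on off-target GPR119 to flag nonselective hits from the GPR151 activator screen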
* hit, by the source's call; / = not tested or not shown; ! = a repeat was not active.

SMILES	TEAD-YAP inh	GPR151 activ	MITF primary	FBW7 activator	GPR151 confirm	GPR119 ag
CCCOC(=O)C1=C(C)NC2=C(C(=O)CC(c3ccc(OC)c(OC)c3)C2)C1c1ccccc1C (stereo unspecified)	0	1	-7	0	/	/
Cn1nnc2c(N3CCC4(CC3)OCCO4)nc(Cc3ccc(Cl)cc3Cl)nc21	8	6.8*	2	0	0	3
CC(C)CC(=O)NC(c1ccc2c(c1)OCO2)c1c(O)ccc2ccccc12 (stereo unspecified)	1	5.2*	5	0	0	3
Cc1ccsc1CN1CCC2(CC1)CC2C(=O)N(C)Cc1cscn1 (stereo unspecified)	1	5.2*	-1	0	0	-1
Cc1cc(C(=O)N(CCCN(C)C)c2nc3ccccc3s2)no1	-21	0	-15	0	/	/
COc1ccc(-c2nnc3ccc(SCc4ccc(F)cc4)nn23)cc1OC	4	4	-9	0	/	/
Cc1ccoc1C(=O)NCCNC(=O)c1occc1C	1	0	7	0	/	/
COc1ccc(C(C)n2c(C)c3c(C)nnc(C)c3c2C)cc1 (stereo unspecified)	-13	11*	-10	1	0	-1
CN(C)CCNc1nc(-c2ccccc2)nc2ccccc12	-14	0	-2	0	/	/
O=C1CCCN1CCCNc1nc(Nc2cnccn2)nc2c1ncn2CCN1CCCC1=O	6	0	3	0	/	/
Cc1ccc(C(=O)N2CCN(C=O)CC2)c(Cl)c1	4	6.5*	16	0	0	-4
CCCN(CCC)C(=O)CSc1nc2nc(C)c(Cc3ccccc3C)c(C)n2n1	13	5.0*	9	0	0	2
CS(=O)(=O)N(CC(=O)N1CCC(C(N)=O)CC1)c1ccc(Oc2ccccc2)cc1	-8	5.0*	-2	0	-1	-6
O=C(/C=C/c1ccco1)OC1=C(Sc2ccccc2[N+](=O)[O-])C(=O)CCC1	0	2	-4	0	/	/
Cc1ccc(C2=C/C(=C/c3ccccn3)C(=O)O2)c(C)c1	-44	5.3*	1	0	2	-9
CCOC(=O)COc1ccc2c(=O)c(Oc3cccc(OC)c3)coc2c1	3	5.3*	2	0	2	6
CCc1ccc(OCC(=O)Nc2cc(C)on2)cc1	-51	-1	4	0	/	/
CSCCC(NC(C)=O)C(=O)Oc1ccc2c3c(c(=O)oc2c1)CCCC3 (stereo unspecified)	4	5.4*!	15	1	0	-4
Oc1ccc(Br)cc1-c1nnc2ccc3ccccc3n12	6	10*	15	0	0	14
Cc1cc(C)c(NS(=O)(=O)c2cccc(C(=O)Nc3ccccc3[N+](=O)[O-])c2)c(C)c1	-12	2	0	0	/	/
CSCCNCc1c(C(=O)N2CCCCC2)nc2c(C)cccn12	-1	9.0*	5	0	0	3
COc1ccc(/C=C/C(=O)c2cccnc2)cc1OC	0	1	43	0	/	/
O=C(NOC(=O)c1ccccc1Br)c1ccc(Cl)cc1	8	8.0*	-10	0	0	6
Cc1sc2nc(C3CC3)n(C3CCN(C(=O)c4ccccn4)CC3)c(=O)c2c1C	-31	6.5*	-13	0	1	3
COc1ccc(N2C(=O)CC(NCCNC(=O)c3ccc(Cl)cc3)C2=O)cc1 (stereo unspecified)	3	18*	7	0	0	12
CCCCN(CC)C(=O)CSc1nc2n[nH]c(C)c2c(=N)n1-c1ccc(OCC)cc1	-3	1	0	0	/	/
COc1cc2nc(-c3ccc(N(C)C)cc3)n(C)c2cc1OC	-71	0	3	0	/	/
CCn1c2ccccc2c2cc(CN3CCN(C(=O)c4cccc(OC)c4OC)CC3)ccc21	-2	1	19	0	/	/
